# Screens as filed in PubChem.
# This is a sample that favours compounds with a hit; in the whole collection about 4.5% have one here.
# PfHsp40 yeast: rescue of PfHsp40-mediated yeast toxicity. S. cerevisiae expressing PfHsp40, growth rescue, ATP luminescence. growth rescue, % at 12.5 µM. 340,000 compounds, 0.68% hits. AID 504582; in the data active = growth rescue above about 28%, passing the limit was not always enough; inconclusive = no clear call, values can overlap the other calls;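 also: yeast W303a lacking pdr1 and pdr3 grown in galactose medium; growth measured after three days at 30 °C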
# GDH-TPI counter: GDH-TPI coupled enzyme inhibition counter-screen; GDH-TPI coupled enzyme counterscreen, NADH absorbance; inhibition, % at 4.8 µM; 360,000 compounds, 1.2% hits; in the data active = inhibition above about 30%;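 also: 0% = DMSO wells and 100% = wells lacking the enzyme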
# PrPC TRFRET: cell surface PrPC inhibition, primary TR-FRET screen; TR-FRET read-out; inhibition, % at 13.8 µM; 370,000 compounds, 0.43% hits; AID 720596; in the data active = inhibition above about 24%; also: 0% = median of the test wells and 100% = reference compound wells
# PrP 5UTR inh: suppresses PrP 5' UTR mRNA reporter expression; cell-based PrP 5' UTR mRNA reporter, plate reader; inhibition, % (test concentration not listed); 340,000 compounds, 0.35% hits; in the data active = inhibition above about 52%; also: 0 = median of the neutral control wells
# BJeLR lethal: kills HRASV12-expressing BJeLR cells; AID 1554; BJeLR (HRASV12) viability, CellTiter-Glo ATP luminescence, 48 h; 300,000 compounds, 0.17% hits; inhibition, % (concentration not given with the values); in the data active = inhibition above about 50%; inconclusive = no clear call, values can overlap the other calls
# Mtb FBA inh: inhibits M. tuberculosis FBA enzyme | P9WQA3 | purified M. tuberculosis FBA, fluorescence read-out | inhibition, % at 1 µM | 360,000 compounds, 2.3% hits; in the data active = inhibition above about 27%;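 also: 0% = vehicle and 100% = reference inhibitor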
# Target sequence (P9WQA3 whole entry, looked up): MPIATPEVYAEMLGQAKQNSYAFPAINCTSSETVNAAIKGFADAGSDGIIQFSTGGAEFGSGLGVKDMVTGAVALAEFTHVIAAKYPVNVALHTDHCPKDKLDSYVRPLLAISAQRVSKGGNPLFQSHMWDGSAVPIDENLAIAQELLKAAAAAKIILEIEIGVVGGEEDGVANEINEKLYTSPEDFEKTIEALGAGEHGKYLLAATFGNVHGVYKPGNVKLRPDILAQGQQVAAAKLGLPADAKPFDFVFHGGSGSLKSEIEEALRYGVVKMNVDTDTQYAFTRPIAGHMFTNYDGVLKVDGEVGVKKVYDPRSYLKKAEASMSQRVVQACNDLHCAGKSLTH
# * marks the source's active call; other numbers are inactive results; ? = inconclusive; nt = no result shown; + = active, no number.
SMILES,PfHsp40 yeast,GDH-TPI counter,PrPC TRFRET,PrP 5UTR inh,BJeLR lethal,Mtb FBA inh
CCOC(=O)[C@]12CCCCC/C=C\1N(CCc1ccc(Cl)cc1)C(=O)[C@H]2CC(=O)N1CCCC1,nt,nt,7.2,nt,nt,nt
COc1ccc(O)c(/C=N/NC(=O)c2ccc(CSc3nc(C)cc(C)n3)cc2)c1,51.9*,20.8,10.1,19.0,46.5,-4.9
O=C(CN1C(=O)S/C(=C\c2ccc(C(=O)O)cc2)C1=O)Nc1ccccc1,0.7,35.0*,-10.2,-11.2,-10.1,-0.2
CC(=O)N(C)c1ccc(NC(=S)NC(=O)/C=C/c2ccco2)cc1,0.0,40.2*,-20.0,-0.6,-5.3,-7.1
O=C(O)c1ccc(COc2ccccc2Cl)cc1,-0.2,-1.5,0.1,-12.7,3.0,-1.8
O=S(=O)(c1cccc(-c2cn3cccnc3n2)c1)N1CCOCC1,1.4,27.4,-1.9,-3.3,nt,+
NC(=O)c1cccc(-c2cccc3nccn23)c1,nt,1.8,-5.0,nt,nt,2.3
COc1ccc(Cn2cc(CN3[C@H](Cc4ccccc4)COc4cc(Br)ccc4S3(=O)=O)nn2)cc1,nt,nt,-0.3,nt,nt,nt
Cc1nc(N(C)C)c2sc(=S)n(C)c2n1,1.3,30.7*,-4.9,-22.0,-5.3,0.9
O=c1c(-c2n[nH]c(=S)o2)cccn1Cc1ccccc1,0.0,24.0,-9.4,1.3,-1.0,17.4
Cc1noc(/C=C/N(C)C)c1S(=O)(=O)N1CCCC(C(=O)Nc2ccc3c(c2)OCO3)C1 (centres undefined),-1.0,29.9,7.3,7.1,nt,4.9
N#C/C(=C/c1cccs1)c1ccccn1,-0.6,33.2*,-2.5,-68.5,-4.3,-2.1
Cc1cc2oc(=O)cc(CN3CCC(C)CC3)c2cc1Cl,-1.3,-0.5,-1.4,-28.9,1.6,1.4
C[C@H]1[C@@H](NS(=O)(=O)c2ccccc2[N+](=O)[O-])CC[C@@]23CCCN2C(=O)CCC[C@@H]13,nt,nt,-9.8,nt,nt,nt
CCOC(=O)Nc1ccc2c(C)cc(=O)oc2c1,2.0,28.9,7.7,-87.3,-1.3,199.3*
COC(=O)c1cc(C(C)c2ccccc2O)n2ccccc12 (centres undefined),nt,nt,15.0,nt,nt,nt
CC(C)C[C@@H](CN1CCC[C@H]1CN1C(=O)C(=O)NC[C@@H]1Cc1ccc(O)cc1)N1C[C@H](Cc2ccccc2)N(CC2CCCCCC2)C(=O)C1=O,nt,nt,12.4,nt,nt,nt
CCCC1CCC2(CCCN2CCOC(=O)Nc2cccc(Cl)c2)CC1 (centres undefined),nt,nt,2.0,nt,nt,nt
NS(=O)(=O)c1ccc(NNC(=O)c2ccc(Br)o2)c([N+](=O)[O-])c1,5.2,44.6*,-68.9,-34.4,nt,-4.6
O=C1Nc2ccccc2C1=Nc1ccc2[nH]c3ccccc3c2c1,-0.4,17.9,-2.2,-12.1,nt,40.9*
CSCC[C@H](N)C(=O)NC[C@H]1O[C@@H](n2cnc3c(N)ncnc32)[C@H](O)[C@@H]1O,38.5*,5.2,0.7,0.9,nt,-0.9
O=C(CCCC1=NS(=O)(=O)c2ccccc2N1)N1CCN(c2ccccc2Cl)CC1,nt,nt,8.4,nt,nt,nt
Cc1cc(=O)oc2cc(OCC(=O)N3CCN(C(C)c4ccccc4)CC3)c(Cl)cc12 (centres undefined),0.7,3.2,10.0,-20.3,nt,+
COc1ccc(-c2cc3ccc(OCC(N)=O)cc3oc2=O)cc1OC,6.1,31.9*,-24.7,2.7,-1.0,2.0
COc1cc(C(=O)N/N=C/c2sc(=O)n(-c3ccccc3)c2Cl)cc(OC)c1OC,-0.8,45.6*,-5.0,-16.9,-18.2,-3.9
SMILES,PfHsp40 yeast,GDH-TPI counter,PrPC TRFRET,PrP 5UTR inh,BJeLR lethal,Mtb FBA inh
COc1ccc(-n2c(SCC(=O)NNC(=S)Nc3ccccc3)nc3ccccc3c2=O)cc1,nt,nt,-4.5,nt,nt,nt
COc1ccc(/C=N/Nc2cc(C)nc(N3CCOCC3)n2)c(OC)c1,-0.6,47.6*,2.9,-11.3,-3.2,-2.9
Nc1ccc(C(=O)N/N=C\C=C\c2ccc([N+](=O)[O-])cc2)cc1,0.5,46.7*,-36.2,-8.9,2.8,-3.2
O=C(N/N=C/c1ccncc1)c1cc2c(ccc3ccccc32)o1,0.0,46.7*,-9.1,-58.2,-0.1,3.2
CC1(C)CC(=O)c2sc(NC(=O)CN3CCCCC3)nc2C1,-0.1,34.4*,-4.8,-22.8,-12.2,0.7
CN(CCOC(=O)c1occ2ccccc12)C1CN(Cc2cn(Cc3ccccc3Cl)nn2)S(=O)(=O)C1 (centres undefined),nt,nt,-2.8,nt,nt,nt
Cc1ccc(S(=O)(=O)CCC(=O)OCC(=O)c2cc(C)ccc2C)cc1,0.9,0.7,-2.6,-7.6,6.4,0.2
Cc1ccc(N=c2oc3cc(O)ccc3cc2C(N)=O)cc1,32.8*,7.5,-7.6,-19.6,7.0,+
COCCNC(=O)/C(C#N)=C/C=C/c1ccccc1[N+](=O)[O-],0.5,47.6*,1.6,-31.8,0.4,-0.8
CC(C)(C)NC(=O)c1cnn(-c2ccccc2)c1NC(=O)c1ccccc1,0.2,10.9,6.9,-25.5,-8.5,-1.2
C[C@@H]1C(c2ccc(F)cc2)=NN(c2ccccc2)[C@H]1C(=O)N1CCOC1=O,0.1,20.0,-1.5,6.4,nt,1.6
Cc1ccc(CN(C)c2ccc(S(=O)(=O)N3CCCC3)cn2)cc1,2.6,0.9,14.9,-19.0,nt,4.0
Cc1ccc(S(=O)(=O)CCC(=O)c2ccc(O)cc2O)cc1,0.4,43.4*,-7.7,-11.7,-27.4,-1.1
Clc1ccc(CSc2nnc(-c3ccncc3)o2)c(Cl)c1,-0.6,9.1,-0.9,-6.3,8.8,-2.6
O=C(O)Cn1ncc2ccccc2c1=O,0.2,-8.2,-1.7,-44.8,-2.7,-7.1
CC(C)CN(C(=O)c1cccc(S(=O)(=O)N2CCN(Cc3ccccc3)CC2)c1)C1CCS(=O)(=O)C1 (centres undefined),346.9*,-1.4,-2.2,-2.9,-0.1,1.0
O=c1[nH]c(=S)n(-c2ccc(F)cc2)c(O)c1/C=N/N1CCOCC1,-0.3,31.0*,5.4,-22.9,4.3,-1.4
O=C1NC(=O)c2cc(NC(=O)c3cccc4ccccc34)ccc21,-0.4,-4.3,-1.0,-30.0,7.5,9.9
CC(C)(C)c1cc(C(=O)N/N=C/c2ccccc2O)n(-c2ccccc2)n1,8.5,5.8,-0.9,23.3,1.4,10.7
COc1ccc(-c2cn3c(n2)CCC3)cc1,1.8,-9.8,6.9,-58.4,-2.0,19.2
COc1ccc(-c2oc3ccc(-c4cc(OC)c(OC)c(OC)c4)cc3c2C(=O)c2ccc(OC)nc2)cc1,0.2,13.9,1.3,-17.9,-6.9,0.0
CCC(C)NC(=O)c1cc(S(=O)(=O)N2CCCCC2)c[nH]1 (centres undefined),0.0,3.8,-0.5,-7.1,-3.3,1.8
c1cncc(-c2nc(N3CCOCC3)c3ccccc3n2)c1,0.1,16.7,nt,-21.9,-0.7,-2.4
Clc1ccc(/C=N/N2CCCCC2)cc1,-0.4,7.2,2.1,-81.4,-3.5,1.1
